Our source for the Potency values is PubChem BioAssay AID1671190 (National Center for Advancing Translational Sciences (NCATS), 2021).

Out of some 580,000 compounds screened, about 6,100 (1.1%) were called active. A call without a number means that no potency is given here. Inconclusive results (about 15%) are left out. Calls follow the shape of the dose curve; as a rule, active = well fitted inhibition curve with a large enough effect; inconclusive = small, poorly fitted or top-dose-only effect, or another doubt; inactive = no such curve, though single readings can be large or run the other way. Only a selection was taken, and actives are over-represented in it overall.
Potency is read from the fitted curve at half-maximal effect.

Polyunsaturated fatty acid lipoxygenase ALOX12 (Homo sapiens), sequence (P18054 whole entry, looked up): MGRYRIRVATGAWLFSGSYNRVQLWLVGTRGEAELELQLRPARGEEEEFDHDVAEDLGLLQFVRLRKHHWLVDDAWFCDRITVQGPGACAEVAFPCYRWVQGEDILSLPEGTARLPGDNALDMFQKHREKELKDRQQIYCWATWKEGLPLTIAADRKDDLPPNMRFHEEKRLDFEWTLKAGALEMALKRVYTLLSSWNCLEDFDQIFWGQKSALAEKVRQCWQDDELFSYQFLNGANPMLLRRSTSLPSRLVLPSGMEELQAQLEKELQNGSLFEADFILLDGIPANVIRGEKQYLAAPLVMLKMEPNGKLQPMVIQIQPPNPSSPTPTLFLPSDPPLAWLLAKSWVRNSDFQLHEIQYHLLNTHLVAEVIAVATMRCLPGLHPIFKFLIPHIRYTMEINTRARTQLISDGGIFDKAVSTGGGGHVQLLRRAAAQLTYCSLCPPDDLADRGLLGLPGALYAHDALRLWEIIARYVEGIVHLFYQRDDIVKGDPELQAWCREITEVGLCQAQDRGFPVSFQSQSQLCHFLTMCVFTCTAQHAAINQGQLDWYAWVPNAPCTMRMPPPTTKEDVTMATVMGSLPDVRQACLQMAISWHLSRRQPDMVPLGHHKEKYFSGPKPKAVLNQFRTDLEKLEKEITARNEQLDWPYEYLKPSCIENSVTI

This experiment addresses Polyunsaturated fatty acid lipoxygenase ALOX12 (Homo sapiens) (UniProt P18054). In words: Primary qHTS assay for inhibitors of human arachidonate 12S-lipoxygenase (ALOX12): Round 2. The note with it: purified 12hLO, xylenol orange hydroperoxide absorbance; series mostly up to 108 µM. The procedure, abridged:
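Purified human 12hLO (150 nM final) in 25 mM Hepes, 0.01% Triton X-100, pH 7.0 was preincubated 15 min at room temperature with compound. Then 40 uM arachidonic acid was added, 30 min. Hydroperoxide was read by Fe-XO absorbance ratio 573/405 nm.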
`Cc1nn(C)c2nc(C(C)C)cc(C(=O)N3CCN(c4ncccn4)CC3)c12`: the Potency result is “inactive”.

`CC(C)c1nnc(CN2CCOc3c(O)cc(-c4cccc(Cl)c4)cc3C2)o1`: the Potency result was “inactive”.

As to `CCOC(=O)C(NC(=O)c1ccccc1)(OC(C)C)C(F)(F)F` (stereo not given), the Potency result was “inactive”.

Turning to `C(=N\N=C(c1ccccc1)c1ccccc1)/c1cn[nH]c1-c1ccccc1`, the Potency entry was “inactive”.

Regarding `COc1cccc(NC(=O)c2csnn2)c1`, the Potency entry was “inactive”.

Regarding `O[C@@H]1C[C@H](c2ccccc2)N(Cc2cccs2)C[C@H]1n1cc(C2CC2)nn1`, the Potency entry is “inactive”.

Take `O=C(c1ccc2ncccc2c1)N1CCC2(CC1)NCCc1c2[nH]c2ccccc12`: the Potency result was “inactive”.

For the compound `O=C(OCC(=O)N1CCOCC1)c1ccc2ccccc2c1`, the Potency entry is “inactive”.

As to `O=C1CC(c2ccc(C(F)(F)F)cc2)c2sc(C(=O)O)c(-c3ccccc3)c2N1` (stereo not given), the Potency result is “inactive”.

For the compound `CC(C)Oc1ccc(Cc2n[nH]c(=S)n2Cc2ccccc2)cc1Cl`, the Potency entry is “inactive”.

Take `Cc1ccc(-c2cc(N3CCCN(C(=O)COc4ccccc4)CC3)n[nH]2)cc1C`: the Potency entry was “inactive”.

As to `CC(C)c1ccc(S(=O)(=O)N2CCN(C(=O)c3ccc(N4CCCC4)c([N+](=O)[O-])c3)CC2)cc1`, the Potency entry is “inactive”.

Regarding `Cc1ccc(S(=O)(=O)N2CCCC(C(=O)O)C2)cc1F` (stereo not given), the Potency entry was “inactive”.

Consider `C/C(=N/NC(=S)NCc1ccccc1)c1cccc(C(F)(F)F)c1`, for which the Potency was 12.6 µM (active).

Turning to `CNC(=O)c1nn(CC(=O)NC(C)c2ccccc2)c(=O)c2ccccc12` (stereo not given), the Potency entry is “inactive”.

As for `CC1(C)Cc2ccccc2-c2nnc(-c3cccc(O)c3)n21`, the Potency result was “inactive”.

Consider `Cc1ccc(N=C2NC(=O)/C(=C/C=C/c3ccco3)S2)cc1C`, for which the Potency is 10 µM (active).

With `C[C@H]1CN(C(=O)Nc2ccc(F)cc2)C[C@@H]1c1nc(-c2ccccc2)no1`, the Potency result was “inactive”.

In the case of `CCC(C(=O)Nc1c(C)cccc1C)n1c(-c2cc(C)cs2)nc2ccccc21` (stereo not given), the Potency entry was “inactive”.

For `Cc1ccc(NC(=O)c2n[nH]c(=O)c3ccccc23)c(C)c1`, the Potency result is “inactive”.

On to `O=C(c1ccccc1)c1cccn1CC(=O)N1CCN(c2ccc(F)cc2)CC1`, for which the Potency result is “inactive”.

`CC(NC(=O)Cn1nc(C(N)=O)c2ccccc2c1=O)c1ccccc1` (stereo not given): the Potency was 35.5 µM (active).

For the compound `O=C(O)COc1ccc2c(=O)c(Oc3ccc(Cl)cc3)coc2c1`, the Potency is 12.6 µM (active).

On to `Cc1[nH]n(C(N)=S)c(=O)c1N=Nc1ccc(Cl)cc1Cl`, for which the Potency entry was “inactive”.

For `CCOc1cc2[nH]c(=O)n(Cc3ccc(C(=O)NCCN(CC)CC)cc3)c(=O)c2cc1OCC`, the Potency result was “inactive”.

For the compound `Cc1ccc2[nH]cc(C(C(=O)O)N3CCN(c4ccccc4)CC3)c2c1` (stereo not given), the Potency entry was “inactive”.

As for `CCc1c(C)sc(NC(=O)C2c3ccccc3Oc3ccccc32)c1C(=O)OC(C)C`, the Potency result was “inactive”.

As to `Cc1nc(-c2ccccc2Cl)sc1C(=O)NC1C=CS(=O)(=O)C1` (stereo not given), the Potency result was “inactive”.

For the compound `C=CCNC(=S)N(CC)CC`, the Potency entry is “inactive”.

Consider `S=c1[nH]nc(CSCc2ccc(Cl)cc2Cl)n1-c1ccccc1`, for which the Potency is 28.2 µM (active).

Take `CC(C)(C)c1ccc2c(c1)OCCOCCOCCOc1ccc(C(C)(C)C)cc1OCCOCCOCCO2`: the Potency result was “inactive”.

Consider `Cc1noc(/C=C/c2ccco2)c1S(=O)(=O)N1CCC(C(=O)Nc2ccc(Cl)cn2)CC1`, for which the Potency entry is “inactive”.

Regarding `O=C(NC(=S)Nc1cccc2c(O)cccc12)c1cccc(Br)c1`, the Potency was 17.8 µM (active).

On to `C[C@]12CCC3=C4CCC(=O)C=C4CC[C@@H]3[C@H]1CC[C@@]2(O)CC#N`, for which the Potency was 19.3 µM (active).

Consider `CC(C)C(=O)Nc1ccc(-c2nc3ccccc3o2)cc1`, for which the Potency entry is “inactive”.

As for `Cc1noc(/C=C/c2ccco2)c1S(=O)(=O)N1CCC(C(=O)N2CCc3ccccc32)CC1`, the Potency was 14.1 µM (active).

As for `COc1ccc(CN2CCN(Cc3cccnc3)CC2)cc1OCc1ccccc1`, the Potency is 0.708 µM (active).

For the compound `CSc1cccc(NC(=O)N[C@H]2CCN3C(=O)[C@H](Cc4ccc(F)cc4)NC(=O)[C@@H]3C2)c1`, the Potency result was “inactive”.

Regarding `Cc1cnc(CNc2nc(-c3cccnc3)nc3ccccc23)cn1`, the Potency entry is “inactive”.

Take `CC1(C)CC(=O)C(CCS(=O)(=O)OCC(F)(F)C(F)F)(CCS(=O)(=O)OCC(F)(F)C(F)F)C(=O)C1`: the Potency entry was “inactive”.

`CC1(C)C2CC[C@]3(C)C(CC=C4[C@@H]5C[C@@](C)(CO)CC[C@]5(C(=O)O)CC[C@]43C)[C@@]2(C)CC[C@@H]1O` (stereo not given in full): the Potency entry is “inactive”.

`O=C(NNC(=O)C1(c2ccc(Br)cc2)CCCC1)c1ccccc1`: the Potency entry is “inactive”.

In the case of `COc1ccc(-c2c(C)c3ccc(OS(C)(=O)=O)cc3oc2=O)cc1`, the Potency result is “inactive”.

As for `N#Cc1ccc(C(C(=O)NCc2ccccc2)n2c(=O)c(-c3ccco3)nc3ccccc32)cc1` (stereo not given), the Potency is 17.8 µM (active).

On to `Cc1ccc(C(C)NC(=O)CCc2nc(C(C)C)no2)o1` (stereo not given), for which the Potency result was “inactive”.

Take `CCn1c(SCC(=O)NC2CC2)nnc1-c1ccncc1`: the Potency result is “inactive”.

With `Cc1ccccc1CN1CCCn2nc(C)c(-c3cccnc3N3CCOCC3)c21`, the Potency was 28.2 µM (active).

On to `O=C(NCCCN1CCCC1=O)c1csc(N2CCN(c3ccccc3F)CC2)n1`, for which the Potency result is “inactive”.

Regarding `CN(Cc1ccco1)c1cc(-c2ccccc2C(F)(F)F)ncn1`, the Potency result was “inactive”.

Turning to `CC1CCCC(NC(=O)c2c(F)cccc2F)C1C` (stereo not given), the Potency result is “inactive”.

`Cc1ccccc1C(=O)Nc1ccc2c(c1)nc(CCn1ccccc1=O)n2C`: the Potency result was “inactive”.

As to `COC(=O)C[C@H]1C=C[C@@H](NS(=O)(=O)c2ccc(C)cc2)[C@@H](CO)O1`, the Potency entry was “inactive”.

Take `Cc1ccc(C(=O)Nc2ccc3c(N4CCCCC4)ncnc3c2)s1`: the Potency entry is “inactive”.

`COc1cccc(-c2nc3n(n2)C(c2ccccc2Cl)C(C(N)=O)=C(C)N3)c1` (stereo not given): the Potency entry was “inactive”.

Regarding `Cc1cc(C(C)(C)C)ccc1OC(=O)c1ccc(C#N)cc1`, the Potency entry was “inactive”.

Take `COc1ccc(N2C(=O)C(C)(C)CS2(=O)=O)cc1S(=O)(=O)Nc1ccc(F)c(Cl)c1`: the Potency result was “inactive”.

Regarding `CCc1nnsc1C(=O)N(C)Cc1c(F)cccc1Cl`, the Potency entry is “inactive”.

With `C=C(Br)CNCc1ccccc1`, the Potency result was “inactive”.

With `CCn1nnc(NC(=O)c2cc3ccccc3cc2OC)n1`, the Potency result was “inactive”.

On to `COc1ccc(-c2nc3ccccc3n2CCC(C)C)cc1OC`, for which the Potency result is “inactive”.

In the case of `CC(C)CN1CCOC(CNC(=O)N2CCN(S(=O)(=O)c3ccc(C#N)cc3)CC2)C1` (stereo not given), the Potency entry is “inactive”.

With `N#CC1=C(N)OC2=C(C(=O)CC(c3ccccc3)C2)C1c1cccs1` (stereo not given), the Potency was 11.2 µM (active).

In the case of `CC(C)C(=O)Nc1cc(Cl)ccc1Cl`, the Potency result was “inactive”.

As for `CN(Cc1cccs1)C(=O)C1CCC1`, the Potency entry was “inactive”.

On to `CC(C)OCC(=O)N1CCN(c2nc(-c3ccccc3)nc3c2CCC3)CC1`, for which the Potency entry is “inactive”.

Take `O=C(NC1C2CC3CC(C2)CC1C3)c1cccc(Br)c1` (stereo not given): the Potency result is “inactive”.

Regarding `Clc1ccccc1CSc1nnc(-c2ccco2)c(-c2ccco2)n1`, the Potency is 3.55 µM (active).

For `O=C(COC(=O)c1cccc(NS(=O)(=O)c2ccccc2)c1)NCc1cccs1`, the Potency result is “inactive”.

With `Cc1ccccc1OCCN(C)Cc1cc(=O)oc2cc(O)ccc12`, the Potency entry was “inactive”.

As to `Cc1ccc(S(=O)(=O)/N=C2\C=C(NS(=O)(=O)c3ccc(C)cc3)C(=O)c3ccccc32)cc1`, the Potency was 15.8 µM (active).

For the compound `CN(C)C(=O)c1nc2ccc(Cl)cn2c1CNCc1cccc(OC(F)(F)F)c1`, the Potency entry was “inactive”.

Turning to `O=C(NC(=O)c1ccccc1N1CCCCC1)Nc1ccc(Br)cc1`, the Potency result was “inactive”.

In the case of `O=S1(=O)CC/C(=N\Nc2ccc(F)cc2)c2ccsc21`, the Potency was 31.6 µM (active).

On to `Cc1ccc(-c2nnc3c4ccccc4c(C)nn23)cc1NC(=O)c1cccc(Br)c1`, for which the Potency entry is “inactive”.

Take `O=c1cc(-c2cccnc2)nc2n(Cc3cccc(F)c3)c3ccccc3n12`: the Potency entry was “inactive”.

Turning to `COc1ccc(COc2ccc(C(=O)O)cc2OC)cc1Br`, the Potency entry was “inactive”.

For `Cc1ccc(-c2csc(-c3cc4c([nH]c3=O)CC(c3ccco3)CC4=O)n2)cc1` (stereo not given), the Potency was 2.24 µM (active).

`O=S(=O)(NCCc1nnc2ccc(SCc3ccc(Cl)cc3Cl)nn12)c1ccccc1`: the Potency result was “inactive”.

Turning to `CCCC1CCC(c2ccc(-c3ccc(CC)cn3)cc2F)CC1` (stereo not given), the Potency entry is “inactive”.

With `Cc1nn(-c2ccccc2)c2[nH]c(C(F)(F)F)cc(=O)c12`, the Potency result is “inactive”.

On to `CCc1nnc(SCC(=O)Nc2ccccc2OC)n1-n1cccc1`, for which the Potency result is “inactive”.

On to `CC(C)CCC(=O)Nc1cc(S(=O)(=O)N2CCOCC2)ccc1N1CCCC1`, for which the Potency entry was “inactive”.

In the case of `CN1CCN(c2ccc3nnc(C4CCC4)n3n2)CC1`, the Potency entry is “inactive”.

Consider `N#Cc1cc(NCC(=O)N2CCNC2=O)ccc1Cl`, for which the Potency entry is “inactive”.

On to `CC(C)(C)C1C/C(=C/c2ccco2)C(=O)/C(=C/c2ccco2)C1` (stereo not given), for which the Potency is 39.8 µM (active).

In the case of `COc1cc(C2CC(=O)Nc3nc(-c4ccccc4)[nH]c(=O)c32)ccc1OCc1ccc(F)cc1` (stereo not given), the Potency entry is “inactive”.

For `CCOC(=O)CSc1nnc(NC(=O)C2CC(=O)N(c3ccc(F)cc3)C2)s1` (stereo not given), the Potency was 39.8 µM (active).

With `CCCCN1CC(C(=O)Nc2ccc(C(=O)Nc3ccccc3F)cc2)CC1=O` (stereo not given), the Potency entry is “inactive”.

`Cc1ccsc1C1C(C#N)=C(N)OC2=C1C(=O)CC(C)C2` (stereo not given): the Potency entry is “inactive”.

In the case of `O=C(NC(=S)Nc1ccccc1C(=O)O)c1ccc(-c2ccc(Br)cc2)o1`, the Potency was 10 µM (active).

`C/C(=N/NC(=O)c1ccc(Br)o1)c1ccc(C)o1`: the Potency result is “inactive”.

For `O=C(Cc1ccc(Cl)cc1)NN=C1CCC(c2ccccc2)CC1` (stereo not given), the Potency result was “inactive”.

Take `O=C(C[C@@H]1CCNC[C@@H]1Cc1cc(-c2ccc(F)cc2)on1)NCCN1CCOCC1`: the Potency result was “inactive”.

As to `CCN(c1ccc(-c2csc(-c3ccccc3)n2)cc1)S(C)(=O)=O`, the Potency result was “inactive”.

For the compound `Cc1ccc(-c2nnc(SCc3ncc(-c4ccccc4)o3)o2)cc1`, the Potency entry is “inactive”.

On to `O=C1NC(=O)C(=Cc2cccc(C(F)(F)F)c2)S1`, for which the Potency entry was “inactive”.

As for `COc1ccc(-c2noc(-c3cc4cc(Cl)ccc4oc3=O)n2)cc1OC`, the Potency result is “inactive”.

Turning to `COC(=O)c1ccc(C(=O)OC(C)C(=O)C23CC4CC(CC(C4)C2)C3)cc1` (stereo not given), the Potency entry was “inactive”.

With `C=CCSc1nc2c(c(=O)[nH]c(=O)n2C)n1Cc1cccc(C)c1`, the Potency result was “inactive”.

For the compound `C/C(=N\NC(=S)NCc1ccccc1)c1ccc(Cl)cc1`, the Potency is 31.6 µM (active).
